For 34 compounds, growth results are on record in PubChem BioAssay (NCI).

About 83,000 compounds went through this panel and 20% of them were active in at least one assay; those are over-represented in the sample as a whole.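 The test compound was applied at a single concentration to cells in 96-well plates for 48 hours, and percent growth was recorded.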 Unmarked numbers belong to inactive results. Activity calls are given as the source filed them. The calls were made as follows: active = growth percent below 10; inactive = the rest.

For this assay, the system named is DU-145 prostate. Briefly: NCI-60 one-dose screen, 48 h (100 = growth as untreated, 0 = no growth, -100 = all killed). To be noted: 10 µM unless noted.
For `O=C1NC(=O)c2c1c1c3cc(Br)ccc3[nH]c1c1oc3ccc(F)cc3c21`, the growth is -31.5% (active).
To `C#CCOc1ccc(/C=N/Nc2nc(-c3ccc(F)cc3)cs2)cc1OC` belongs 89%.
With `O=C1NC(=O)/C(=C/c2ccccc2OCc2cc3ccccc3nc2Cl)S1` the figure was 90.5%; with `Cc1ccc(NCC(=O)Cn2cc(COc3ccc(C=Nc4cnc5ccccc5c4)cc3)nn2)cc1`, 119%.
To `C/C(=N\N=C1/C(=O)Nc2ccccc21)c1ccc2c(c1)Nc1ccccc1S2` belongs 53.2%; to `C/C(=N\N=C1/C(=O)Nc2ccc(Cl)cc21)c1ccc2c(c1)Nc1ccccc1S2`, -56.3% (active).
In the case of `CCN(CC)c1ccnc(CNCCSC(c2ccccc2)(c2ccccc2)c2ccc(C)cc2)c1`, the growth is -59.7% (active).
On to `Cc1cc2c(cc1Cl)C(=O)/C(=C/c1ccccc1)O2`, for which the growth was -94.3% (active).
For the compound `COc1ccc(C(=O)/C=C/c2ccc(OCc3ccc(F)cc3)c(OC)c2)cc1OC`, the growth was 1.63% (active).
To `COc1cc(OC)c2c3nc4cc(C)c(C)cc4nc3n(CCN(C)C)c2c1` belongs 60.4%; to `N=C1N=C(SCc2nc3ccccc3[nH]2)NC(=O)/C1=C/c1ccc(Cl)cc1`, 110%; to `COc1ccc(C2CC(c3ccc(S(=O)(=O)NCCNc4nc(Nc5ccc(F)cc5)nc(N(C)C)n4)cc3)=Nc3c(N)nc(N)nc3N2)cc1` (centres undefined), 102%.
With `O=C(Cn1nc(-c2ccccc2)ccc1=O)N/N=C/c1ccc(N2CCOCC2)cc1` the figure was 101%.
Take `CC1(C)CC[C@]2(C(=O)O)CC[C@]3(C)C(=CCC4[C@@]5(C)C[C@@H](O)[C@@H]6OC(c7cccc(Br)c7)OC[C@@]6(C)C5CC[C@]43C)C2C1` (some centres undefined): the growth is 32.5%.
Take `COc1ccc(C(=O)/C=C/c2ccc(OCc3ccccc3)c(OC)c2)cc1OC`: the growth is 7.25% (active).
`O=C(N=Nc1c(O)[nH]c2ccc([N+](=O)[O-])cc12)c1ccc2nc(-c3ccccc3)[nH]c2c1`: the growth was 57.9%.
As for `C/C(=N\N=C\c1cc([N+](=O)[O-])ccc1Cl)c1ccc2c(c1)Nc1ccccc1S2`, the growth is 84.2%.
`C=C1CCC2C3(C)COC(c4ccc(F)cc4)OC3CCC2(C)C1C/C=C1/C(=O)OCC1O` (centres undefined): the growth is -41.4% (active).
With `CCCSc1nc(NCCc2c[nH]c3ccccc23)c(C#N)c(-c2ccc(OC)cc2)n1`, the growth is 62.2%.
With `N/C(=N\c1nc2ccccc2s1)NC(=O)Nc1ccccc1Br` the figure was -40.7% (active); with `O=C(Cn1c2c(sc1=O)[C@H]1[C@@H](O)[C@@H](O)[C@H](O)[C@@H]1CS2)N1CCOCC1`, 112%.
With `COC(=O)/C=C/c1cccc2c1C(=O)NC(C)(c1cc3ccccc3oc1=O)N2` (centres undefined) the figure was 62.7%; with `Brc1ccc(-c2n(Cc3ccc4ccccc4c3)c(-c3ccccc3)c(-c3ccccc3)[n+]2Cc2ccc3ccccc3c2)cc1`, -100% (active).
`COc1ccc(NC(=O)Cn2c3c(sc2=O)[C@H]2[C@@H](O)[C@@H](O)[C@H](O)[C@@H]2CS3)cc1`: the growth was 109%.
To `Cc1cc2nc3c4ccccc4n(CCCN(C)C)c3nc2cc1C` belongs 2.68% (active); to `O=S(=O)(Nc1cccc(-n2cnc3cc(-c4ccc(O)cc4)ccc32)c1)C1CC1`, 27.5%; to `CN(C)c1ccnc(CNCCSC2(c3ccc(C(F)(F)F)cc3)c3ccccc3C=Cc3ccccc32)c1`, 3.69% (active).
As for `CN(C)c1nc(NCCNS(=O)(=O)c2ccc(C3=Nc4c(N)nc(N)nc4NC(c4ccc(C(F)(F)F)cc4)C3)cc2)nc(Nc2ccc(F)cc2)n1` (centres undefined), the growth was 26.9%.
For the compound `O=C(NN1C(=O)/C(=C/C=C/c2ccc([N+](=O)[O-])o2)SC1=S)c1ccc(Cl)cc1`, the growth was -100% (active).
To `COCOc1ccc2c(=O)c(C)c(C(=O)N[C@@H](Cc3ccccc3)C(O)C(=O)NCCc3ccc(OC)cc3)oc2c1` (some centres undefined) belongs 106%; to `C#CCOc1cc(N(CC)CC)ccc1C(C(=O)NC(C)(C)C)N(C(=O)C1CCc2cc(F)ccc2O1)c1ccc(Br)cc1` (centres undefined), 97.1%; to `Cc1cc2nc3c4ccccc4n(CC4=NCCN4)c3nc2cc1C`, 2.14% (active).
For `Cn1cc(-c2nc(N)nnc2-c2c[nH]c3ccc(F)cc23)c2cccnc21`, the growth is 49.9%.
With `COc1ccc(N2N=C(c3ccc4c(c3)OCO4)CC2c2cccc(NC(=O)CCNS(=O)(=O)c3ccc(Cl)cc3)c2)cc1` (centres undefined) the figure was 39.7%.
